# Results as given in PubChem BioAssay.
# For part of these data: Measured potencies and affinities stand elsewhere. The source made the active and inactive calls.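 Rule for the calls, unless noted: active = earlier screen potentiator hit that boosts the TRPC4 ion channel at some dose, with a dose response; inactive = no potentiation, no dose response, or not a prior hit.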
# Columns and labels:
# [1] = system: TRPC4 beta (transient receptor potential cation channel C4), mouse; assay: TRPC4 cation channel opening, retest – cell-based, Fluo4 calcium, HEK293 TRPC4beta/mu-opioid, duplicates, 10 µM, confirmation (AID 2426;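 active = fluorescence ratio normalized to control raised more than 50% in primary screen plus both repeat runs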); details: Fluo4 calcium fluorescence, at 10 µM; hits give high values
# [2] = system: transient receptor potential cation channel C4 beta (TRPC4), mouse; assay: TRPC4 cation channel opening, second retest – cell-based, second round, Fluo4, HEK293 TRPC4beta/mu-opioid, 1 µM, confirmation (AID 2461;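 active = primary screen active and over 50% activation in each of two duplicate runs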); details: Fluo4 calcium fluorescence, at 1 µM; hits give high values
# [3] = system: TRPC4 (transient receptor potential cation channel C4 beta), mouse; assay: potentiation of DAMGO EC20 TRPC4 response – cell-based, second round, Fluo-4, HEK293 TRPC4beta/mu-opioid, 1 µM, confirmation (AID 2554;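 active = primary screen hit whose fluorescence ratio, in both repeats, exceeds the weak agonist control mean by 3 SD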); details: DAMGO EC20, Fluo-4 calcium flux, at 1 µM; hits give high values
# [4] = system: TRPC4 beta (transient receptor potential cation channel C4), mouse; assay: potentiation of DAMGO EC20 TRPC4 response – cell-based, Fluo-4, HEK293 TRPC4beta/mu-opioid, confirmation (AID 2555;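 active = primary screen hit whose calcium fluorescence ratio, in both repeats, exceeds the weak agonist control mean by 3 SD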); details: DAMGO EC20, Fluo-4 calcium flux, at 10 µM; hits give high values
# [5] = target: Short transient receptor potential channel 4 (Mus musculus) (UniProt Q9QUQ5); assay: blockers of DAMGO-evoked TRPC4 calcium flux – cell-based, Fluo4, HEK293 TRPC4beta/mu-opioid, confirmation (AID 2636;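 active = calcium signal cut by more than 3 SD below the full-agonist control yet still positive, in both repeats and the earlier primary screen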); details: at 10 µM; hits give high values
# [6] = target: Short transient receptor potential channel 4 (Mus musculus) (UniProt Q9QUQ5); assay: blockers of DAMGO-evoked TRPC4 calcium flux – cell-based, second round, Fluo4, HEK293 TRPC4beta/mu-opioid, 1 µM, confirmation (AID 2637;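 active = calcium signal ratio cut to more than 3 SD under the fully stimulated control mean yet still positive, in both repeats and the primary screen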); details: at 1 µM; hits give high values
# [7] = target: Short transient receptor potential channel 4 (Mus musculus) (UniProt Q9QUQ5); assay: calcium entry via TRPC4 opening agents – cell-based, HEK293 TRPC4/mu-opioid, Fluo-4 calcium, dose response (AID 434937;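 active = primary screen activator hit with a dose response curve and TRPC4 channel activation at any tested dose; inactive = no activation, no dose response, or not a primary hit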)
# [8] = target: Short transient receptor potential channel 4 (Mus musculus) (UniProt Q9QUQ5); assay: potentiation of DAMGO-evoked TRPC4 calcium signal – cell-based, HEK293 TRPC4/mu-opioid, Fluo-4 calcium, EC20 DAMGO, dose response (AID 434941);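 note: calcium entry triggered by an EC20 dose of DAMGO at the co-expressed mu-opioid receptor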
# [9] = target: Short transient receptor potential channel 4 (Mus musculus) (UniProt Q9QUQ5); assay: block of DAMGO-driven TRPC4 calcium entry – cell-based, HEK293 TRPC4/mu-opioid, Fluo-4 calcium, dose response (AID 434942;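 active = primary screen inhibitor hit that blocks the TRPC4 channel at some tested dose, yielding a dose curve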)
# [10] = target: Short transient receptor potential channel 6 (Mus musculus) (UniProt Q61143); assay: TRPC6 blockade by TRPC4 inhibitor hits – cell-based, HEK293, membrane potential dye, duplicate, selectivity assay for TRPC4 inhibitor project, confirmation (AID 434948;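 active = active in primary screen and both duplicates, each dropping signal beyond three positive-control SD with fluorescence still positive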); details: HEK293 TRPC6, membrane potential dye fluorescence, at 10 µM, stimulated with maximal-effect acetylcholine; hits give high values
# [11] = target: Short transient receptor potential channel 6 (Mus musculus) (UniProt Q61143); assay: TRPC6 opening by TRPC4 activator hits – cell-based, HEK293, membrane potential dye, duplicate, selectivity assay for TRPC4 activator project, confirmation (AID 434950;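 active = membrane potential signal rise above negative control mean plus 3 SD in both duplicates, also active in the earlier TRPC4 screen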;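 for activation: 0% = buffer only wells and 100% = acetylcholine maximal-effect wells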); details: HEK293 TRPC6, membrane potential fluorescence, at 10 µM; activation: hits give high values; outcome: activation
# [12] = target: Short transient receptor potential channel 6 (Mus musculus) (UniProt Q61143); assay: positive modulators of mouse TRPC6 channel – HEK293 cells, membrane potential dye, duplicate, selectivity assay for TRPC4 potentiator project, confirmation (AID 434952;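 active = compound raising the membrane signal above positive-control mean plus 3 SD in both repeats, and a primary screen hit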); details: HEK293 TRPC6, membrane potential dye fluorescence, at 10 µM, maximal acetylcholine added after compound; hits give high values
# [13] = target: Short transient receptor potential channel 4 (Mus musculus) (UniProt Q9QUQ5); assay: calcium flux activators in TRPC4/5HT1a cells, counter-screen for TRPC4 activator project, cell-based, second counter screen, HEK293 TRPC4/5HT1a, Fluo-4 (AID 434977;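 active = calcium signal rise above buffer-control mean plus 5 SD in both duplicates, and also a hit in the primary screen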); details: Fluo-4 calcium flux, at 10 µM; hits give high values
# [14] = serotonin-gated TRPC4 signal block – cell-based, second counter screen, HEK293 TRPC4/5HT1a, Fluo-4, counter-screen for TRPC4 inhibitor project, confirmation (AID 434978;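 active = primary screen active whose calcium signal fell more than 3 SD beyond the full-serotonin control mean in both duplicate plates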;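 note: serotonin given first at submaximal then at maximal dose after compound preincubation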); details: Fluo-4 calcium flux, at 10 µM, serotonin added to trigger calcium flux; hits give high values
# [15] = system: TRPC4 (mouse), co-expressed with 5HT1a in HEK293; assay: enhancement of serotonin-evoked TRPC4 response – cell-based, second counter screen, HEK293 TRPC4/5HT1a, Fluo-4, counter-screen for TRPC4 potentiator project, confirmation (AID 434979;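 active = signal rise over 3 SD above mean of control wells given weak agonist, in both repeats and first screen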); details: Fluo-4 calcium flux, at 10 µM, serotonin added at its EC20 dose; hits give high values
# [16] = nonspecific calcium rise without TRPC4 – cell-based, HEK293 mu-opioid receptor line, counter-screen for TRPC4 activator project, confirmation (AID 449723;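 active = hit in primary screen, with calcium signal over 5 SD above buffer well mean in both duplicates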;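 note: counter screen cells carry the mu-opioid receptor alone and lack TRPC4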); details: HEK293 mu-opioid cells, Fluo-4 calcium fluorescence, at 10 µM; hits give high values
# [17] = nonspecific potentiation of DAMGO calcium response – cell-based, HEK293 mu-opioid receptor line, counter-screen for TRPC4 allosteric potentiator project, confirmation (AID 449724;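 active = calcium signal rise more than 3 SD above the low-dose agonist control mean, in both duplicate plates and the primary screen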); details: HEK293 mu-opioid receptor cells, Fluo-4 calcium flux, at 10 µM, compound added before EC20 DAMGO stimulus; hits give high values
# Chain of Short transient receptor potential channel 6 (Mus musculus) (Q61143 whole entry, looked up): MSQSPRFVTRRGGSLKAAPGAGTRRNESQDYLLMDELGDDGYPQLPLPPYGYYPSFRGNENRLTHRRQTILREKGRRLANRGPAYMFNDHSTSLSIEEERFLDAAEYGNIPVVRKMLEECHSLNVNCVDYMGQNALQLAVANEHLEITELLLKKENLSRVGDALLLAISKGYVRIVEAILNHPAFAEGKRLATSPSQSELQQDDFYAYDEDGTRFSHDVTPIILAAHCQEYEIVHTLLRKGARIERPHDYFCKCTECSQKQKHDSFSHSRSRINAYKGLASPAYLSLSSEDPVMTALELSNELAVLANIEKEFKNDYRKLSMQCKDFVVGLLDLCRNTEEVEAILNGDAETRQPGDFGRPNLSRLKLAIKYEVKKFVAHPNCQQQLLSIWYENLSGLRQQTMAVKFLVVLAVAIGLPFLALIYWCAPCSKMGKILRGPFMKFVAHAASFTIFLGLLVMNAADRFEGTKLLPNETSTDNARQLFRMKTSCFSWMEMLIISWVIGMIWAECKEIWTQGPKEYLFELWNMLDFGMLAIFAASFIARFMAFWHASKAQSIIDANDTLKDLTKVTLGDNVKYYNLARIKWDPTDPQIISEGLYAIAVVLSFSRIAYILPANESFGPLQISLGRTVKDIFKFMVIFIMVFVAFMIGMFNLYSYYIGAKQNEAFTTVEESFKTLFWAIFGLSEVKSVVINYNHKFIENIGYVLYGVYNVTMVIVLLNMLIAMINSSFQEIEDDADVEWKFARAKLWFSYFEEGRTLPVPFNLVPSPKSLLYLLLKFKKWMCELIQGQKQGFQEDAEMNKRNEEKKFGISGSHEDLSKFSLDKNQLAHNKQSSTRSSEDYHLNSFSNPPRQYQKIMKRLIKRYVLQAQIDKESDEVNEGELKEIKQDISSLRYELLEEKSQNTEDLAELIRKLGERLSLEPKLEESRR
# Chain of Short transient receptor potential channel 4 (Mus musculus) (Q9QUQ5 whole entry, looked up): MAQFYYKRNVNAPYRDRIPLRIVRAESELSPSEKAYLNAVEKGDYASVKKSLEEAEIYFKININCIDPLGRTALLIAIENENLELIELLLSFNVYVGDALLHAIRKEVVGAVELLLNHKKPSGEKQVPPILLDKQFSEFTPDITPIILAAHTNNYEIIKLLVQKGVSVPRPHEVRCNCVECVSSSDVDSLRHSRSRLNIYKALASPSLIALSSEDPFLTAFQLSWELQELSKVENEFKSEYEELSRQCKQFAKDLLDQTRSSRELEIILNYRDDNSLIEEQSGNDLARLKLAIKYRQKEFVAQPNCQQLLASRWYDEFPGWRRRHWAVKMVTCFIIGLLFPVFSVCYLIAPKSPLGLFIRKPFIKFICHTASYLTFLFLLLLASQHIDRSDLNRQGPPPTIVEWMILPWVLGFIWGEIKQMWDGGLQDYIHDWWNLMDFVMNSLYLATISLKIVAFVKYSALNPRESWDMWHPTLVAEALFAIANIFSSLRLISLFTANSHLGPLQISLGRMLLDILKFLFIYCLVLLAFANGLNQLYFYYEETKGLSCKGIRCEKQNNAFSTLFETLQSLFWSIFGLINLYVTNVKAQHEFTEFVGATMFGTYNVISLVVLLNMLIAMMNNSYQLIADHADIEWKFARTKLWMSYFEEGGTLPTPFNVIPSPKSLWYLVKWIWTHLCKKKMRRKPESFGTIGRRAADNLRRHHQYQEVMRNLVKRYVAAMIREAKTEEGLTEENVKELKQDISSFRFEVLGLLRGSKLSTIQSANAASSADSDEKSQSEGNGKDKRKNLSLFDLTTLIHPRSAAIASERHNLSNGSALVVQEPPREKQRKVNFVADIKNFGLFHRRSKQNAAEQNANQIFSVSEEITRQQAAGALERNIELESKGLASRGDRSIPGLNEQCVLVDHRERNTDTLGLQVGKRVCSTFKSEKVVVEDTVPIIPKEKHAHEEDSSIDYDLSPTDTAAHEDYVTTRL
structure (smiles),measurement,setting,value
CCN(CC)CCNC(=O)c1cc2c(-c3cccc(OC)c3)nn(C)c2s1,outcome,[1],inactive
same,outcome,[2],inactive
same,outcome,[3],inactive
same,outcome,[4],inactive
same,outcome,[5],inactive
same,outcome,[6],inactive
same,outcome,[7],inactive
same,outcome,[8],inactive
same,outcome,[9],inactive
same,outcome,[10],inactive
same,outcome,[11],inactive
same,outcome,[12],inactive
same,outcome,[13],inactive
same,outcome,[14],inactive
same,potentiation,[15],20.8% (active)
same,outcome,[16],inactive
same,outcome,[17],inactive
COc1cc(/C=C2\C(=N)N3N=C(S(C)(=O)=O)SC3=NC2=O)ccc1OC(=O)c1cccs1,outcome,[1],inactive
same,outcome,[2],inactive
same,outcome,[3],inactive
same,outcome,[4],inactive
same,inhibition,[5],86% (active)
same,outcome,[6],inactive
same,outcome,[7],inactive
same,outcome,[8],inactive
same,outcome,[9],inactive
same,outcome,[10],inactive
same,outcome,[11],inactive
same,outcome,[12],inactive
same,outcome,[13],inactive
same,outcome,[14],inactive
same,outcome,[15],inactive
same,outcome,[16],inactive
same,outcome,[17],inactive
NS(=O)(=O)c1ccc(CCNCc2cc(Br)ccc2OCc2ccccc2)cc1,outcome,[1],inactive
same,outcome,[2],inactive
same,outcome,[3],inactive
same,outcome,[4],inactive
same,outcome,[5],inactive
same,outcome,[6],inactive
same,outcome,[7],inactive
same,outcome,[8],inactive
same,outcome,[9],inactive
same,outcome,[10],inactive
same,outcome,[11],inactive
same,outcome,[12],inactive
same,outcome,[13],inactive
same,outcome,[14],inactive
same,outcome,[15],inactive
same,outcome,[16],inactive
same,outcome,[17],inactive
CC1CC(C)CN(CCCNC(=O)c2ccc(N3CCCC3=O)cc2)C1 (stereo not given),outcome,[1],inactive
same,outcome,[2],inactive
same,outcome,[3],inactive
same,outcome,[4],inactive
same,outcome,[5],inactive
same,outcome,[6],inactive
same,outcome,[7],inactive
same,outcome,[8],inactive
same,outcome,[9],inactive
same,outcome,[10],inactive
same,outcome,[11],inactive
same,outcome,[12],inactive
same,outcome,[13],inactive
same,outcome,[14],inactive
same,potentiation,[15],27.3% (active)
same,outcome,[16],inactive
same,outcome,[17],inactive
CC(=O)c1ccc(N2CCN(C(=O)CCS(=O)(=O)c3ccc4c(c3)NC(=O)CS4)CC2)cc1,outcome,[1],inactive
same,outcome,[2],inactive
same,outcome,[3],inactive
same,outcome,[4],inactive
same,outcome,[5],inactive
same,outcome,[6],inactive
same,outcome,[7],inactive
same,outcome,[8],inactive
same,outcome,[9],inactive
same,outcome,[10],inactive
same,outcome,[11],inactive
same,outcome,[12],inactive
same,outcome,[13],inactive
same,outcome,[14],inactive
same,potentiation,[15],20.9% (active)
same,outcome,[16],inactive
same,outcome,[17],inactive
CN(CCNS(=O)(=O)c1ccc2c(c1)oc(=O)n2C)Cc1ccccc1,outcome,[1],inactive
same,outcome,[2],inactive
same,outcome,[3],inactive
same,potentiation,[4],8% (active)
same,outcome,[5],inactive
same,outcome,[6],inactive
same,outcome,[7],inactive
same,outcome,[8],inactive
same,outcome,[9],inactive
same,outcome,[10],inactive
same,outcome,[11],inactive
same,outcome,[12],inactive
same,outcome,[13],inactive
same,outcome,[14],inactive
same,potentiation,[15],13.7% (active)
same,outcome,[16],inactive
same,outcome,[17],inactive
CCn1c(=O)c2cc(C(=O)N(C)c3cc(C)ccc3OC)sc2c2ccccc21,outcome,[1],inactive
same,outcome,[2],inactive
same,outcome,[3],inactive
same,outcome,[4],inactive
same,inhibition,[5],74% (active)
same,outcome,[6],inactive
same,outcome,[7],inactive
same,outcome,[8],inactive
same,outcome,[9],inactive
same,outcome,[10],inactive
same,outcome,[11],inactive
same,outcome,[12],inactive
same,outcome,[13],inactive
same,outcome,[14],inactive
same,outcome,[15],inactive
same,outcome,[16],inactive
same,outcome,[17],inactive
O=C(CN1CCCN(S(=O)(=O)c2ccc(F)cc2)CC1)Nc1ccccc1Br,outcome,[1],inactive
same,outcome,[2],inactive
same,outcome,[3],inactive
same,outcome,[4],inactive
same,inhibition,[5],70% (active)
same,outcome,[6],inactive
same,outcome,[7],inactive
same,outcome,[8],inactive
same,outcome,[9],inactive
same,outcome,[10],inactive
same,outcome,[11],inactive
same,outcome,[12],inactive
same,outcome,[13],inactive
same,outcome,[14],inactive
same,outcome,[15],inactive
same,outcome,[16],inactive
same,outcome,[17],inactive
C/C=C/Cn1c(SCCCc2ccccc2)nc2c1c(=O)[nH]c(=O)n2C,outcome,[1],inactive
same,outcome,[2],inactive
same,potentiation,[3],12% (active)
same,potentiation,[4],27% (active)
same,outcome,[5],inactive
same,outcome,[6],inactive
same,outcome,[7],inactive
same,outcome,[8],inactive
same,outcome,[9],inactive
same,outcome,[10],inactive
same,outcome,[11],inactive
same,outcome,[12],inactive
same,outcome,[13],inactive
same,outcome,[14],inactive
same,potentiation,[15],88.5% (active)
same,outcome,[16],inactive
same,outcome,[17],inactive
Fc1ccc2c(c1)C(c1ccncc1)=NNC(c1ccc(Cl)cc1)=N2,outcome,[1],inactive
same,outcome,[2],inactive
same,outcome,[3],inactive
same,outcome,[4],inactive
same,outcome,[5],inactive
same,outcome,[6],inactive
same,outcome,[7],inactive
same,outcome,[8],inactive
same,outcome,[9],inactive
same,outcome,[10],inactive
same,outcome,[11],inactive
same,outcome,[12],inactive
same,outcome,[13],inactive
same,outcome,[14],inactive
same,outcome,[15],inactive
same,outcome,[16],inactive
same,outcome,[17],inactive
O=C(COc1ccccc1-c1ccccc1)NCc1ccco1,outcome,[1],inactive
same,outcome,[2],inactive
same,outcome,[3],inactive
same,outcome,[4],inactive
same,outcome,[5],inactive
same,outcome,[6],inactive
same,outcome,[7],inactive
same,outcome,[8],inactive
same,outcome,[9],inactive
same,outcome,[10],inactive
same,outcome,[11],inactive
same,outcome,[12],inactive
same,outcome,[13],inactive
same,outcome,[14],inactive
same,outcome,[15],inactive
same,outcome,[16],inactive
same,outcome,[17],inactive
COc1ccc(CCNCC(O)COc2ccc(OC)cc2C(C)(C)C)cc1 (stereo not given),outcome,[1],inactive
same,outcome,[2],inactive
same,outcome,[3],inactive
same,outcome,[4],inactive
same,outcome,[5],inactive
same,outcome,[6],inactive
same,outcome,[7],inactive
same,outcome,[8],inactive
same,outcome,[9],inactive
same,outcome,[10],inactive
same,outcome,[11],inactive
same,outcome,[12],inactive
same,outcome,[13],inactive
same,outcome,[14],inactive
same,outcome,[15],inactive
same,outcome,[16],inactive
same,outcome,[17],inactive
CCCCCOc1ccc2oc(=O)c3c(c2c1)CCCN3C(=O)CN1CCCC(C(=O)OCC)C1 (stereo not given),outcome,[1],inactive
same,outcome,[2],inactive
same,outcome,[3],inactive
same,outcome,[4],inactive
same,outcome,[5],inactive
same,outcome,[6],inactive
same,outcome,[7],inactive
same,outcome,[8],inactive
same,outcome,[9],inactive
same,outcome,[10],inactive
same,outcome,[11],inactive
same,outcome,[12],inactive
same,outcome,[13],inactive
same,outcome,[14],inactive
same,potentiation,[15],7.34% (active)
same,outcome,[16],inactive
same,outcome,[17],inactive
O=c1oc2ccccc2c(O)c1/C=C1\C=Nc2ccccc21,outcome,[1],inactive
same,outcome,[2],inactive
same,outcome,[3],inactive
same,outcome,[4],inactive
same,outcome,[5],inactive
same,outcome,[6],inactive
same,outcome,[7],inactive
same,outcome,[8],inactive
same,outcome,[9],inactive
same,outcome,[10],inactive
same,activation,[11],32.5% (active)
same,outcome,[12],inactive
same,outcome,[13],inactive
same,outcome,[14],inactive
same,outcome,[15],inactive
same,outcome,[16],inactive
same,outcome,[17],inactive
O=C(Nc1cnn(C23CC4CC(CC(C4)C2)C3)c1)c1cnn2cccnc12,outcome,[1],inactive
same,outcome,[2],inactive
same,potentiation,[3],27% (active)
same,potentiation,[4],61% (active)
same,outcome,[5],inactive
same,outcome,[6],inactive
same,outcome,[7],inactive
same,outcome,[8],inactive
same,outcome,[9],inactive
same,outcome,[10],inactive
same,outcome,[11],inactive
same,outcome,[12],inactive
same,outcome,[13],inactive
same,outcome,[14],inactive
same,potentiation,[15],71.9% (active)
same,outcome,[16],inactive
same,outcome,[17],inactive
